Results published in PubChem BioAssay (Tox21).
Where “and” joins values, the source holds several entries; their conditions need not be identical. Equal entries are not always repeated. Records with an inconclusive call do not appear. Where a structure was tested more than once in an assay, its records may differ in their call. Calls of active or inactive are those of the source. Unless noted, calls follow the shape of the dose curve; as a rule, active = well fitted curve in the direction sought with a large enough effect in the repeat runs; inconclusive = weak or mixed curves; inactive = no such curve, though single readings can be large; an effect the other way counts as inactive or inconclusive.

Tests used:
[1] = qHTS assay to identify small molecule agonists of the hypoxia (HIF-1) signaling pathway - cell viability counter screen (AID 1224844; calls by dose curve; also: nearly all actives have a fitted effect of over 50% in size; also: potency is read from the fitted curve at half-maximal effect)
In short: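 In this counter screen, HRE-bla ME-180 cell viability after 17 hrs of compound exposure at 37C was read by CellTiter-Glo luminescence, multiplexed with the beta-lactamase reporter measurement.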

[2] = qHTS assay to identify small molecule agonists of H2AX (AID 1224845; active = well fitted activation curve with a large enough effect in the signal ratio in the repeat runs, not every such curve was filed as active; the % refers to the signal ratio)
In short: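 Wild-type CHO-K1 cells plated overnight, then exposed 3 hr at 37C to compounds at 15 concentrations (0.76% DMSO). Lysed, then HTRF anti-pH2AX(S139)-cryptate/anti-H2AX-d2 detection after 24 hr at room temperature; emissions 665 and 620 nm.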

[3] = qHTS assay to identify small molecule agonists of the hypoxia (HIF-1) signaling pathway (AID 1224846; active = well fitted activation curve with a large enough effect in the signal ratio in the repeat runs, not every such curve was filed as active; the % refers to the signal ratio)
In short: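 ME-180 HRE-bla reporter cells; compounds in DMSO, 17 h at 37C; read-out beta-lactamase via CCF4-AM FRET.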

[4] = qHTS assay to identify small molecule agonists of H2AX - cell viability counter screen (AID 1224847; calls by dose curve; also: nearly all actives have a fitted effect of over 30% in size; also: potency is read from the fitted curve at half-maximal effect)
In short: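 Cytotoxicity counter screen in wild-type CHO-K1 cells: a 3 hr compound treatment at 37C across 15 concentrations, followed by CellTiter-Glo luminescence to gauge viable cells.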

[5] = qHTS RealTime-Glo MT Cell Viability Assay in HepG2 cells - 24 hour (AID 1224867); also: nearly all actives have a fitted effect of over 50% in size; also: potency is read from the fitted curve at half-maximal effect
In short: (§1)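 HepG2 suspension premixed with RealTime-Glo reagents is plated at 600 cells per well and left 5 h at 37 C/5% CO2. Compounds in DMSO then go in, and bioluminescence reflecting viable cell number is recorded over 40 h.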

[6] = qHTS RealTime-Glo MT Cell Viability Assay in HEK293 cells - 32 hour (AID 1224868); also: nearly all actives have a fitted effect of over 50% in size; also: potency is read from the fitted curve at half-maximal effect
In short: (§2)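 Reads taken at 0, 8, 16, 24, 32 and 40 h from the same wells. HEK293 cells (600/well) carried RealTime-Glo reagents from seeding, with compound added after a 5 h settle at 37 C.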

[7] = qHTS RealTime-Glo MT Cell Viability Assay in HepG2 cells - 40 hour (AID 1224870); also: nearly all actives have a fitted effect of over 50% in size; also: potency is read from the fitted curve at half-maximal effect
In short: (§3)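 HepG2 cells mixed with RealTime-Glo MT reagents (NanoLuc plus cell-permeant prosubstrate) were seeded at 600 cells/well, incubated 5 h at 37 C/5% CO2, then pinned with compounds in DMSO; nonlytic luminescence tracked viability during 40 h treatment.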

[8] = A CellTox Green Cytotoxicity Assay to monitor cytotoxicity in HEK293 cells - 40 hour (AID 1224871); also: nearly all actives have a fitted effect of over 45% in size; also: potency is read from the fitted curve at half-maximal effect
In short: (§4)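 Real-time, in one plate: 600 HEK293 cells/well with dead-cell DNA dye, pinned compound after 5 h, 37 C incubation over 40 h; viable cells give no appreciable fluorescence.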

[9] = qHTS RealTime-Glo MT Cell Viability Assay in HEK293 cells - 16 hour (AID 1224872); also: nearly all actives have a fitted effect of over 50% in size; also: potency is read from the fitted curve at half-maximal effect
In short: as §2

[10] = qHTS RealTime-Glo MT Cell Viability Assay in HepG2 cells - 8 hour (AID 1224873); also: nearly all actives have a fitted effect of over 55% in size; also: potency is read from the fitted curve at half-maximal effect
In short: as §3

[11] = A CellTox Green Cytotoxicity Assay to monitor cytotoxicity in HEK293 cells - 24 hour (AID 1224875); also: nearly all actives have a fitted effect of over 45% in size; also: potency is read from the fitted curve at half-maximal effect
In short: as §4

[12] = A CellTox Green Cytotoxicity Assay to monitor cytotoxicity in HepG2 cells - 16 hour (AID 1224876); also: nearly all actives have a fitted effect of over 45% in size; also: potency is read from the fitted curve at half-maximal effect
In short: (§5)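 Cytotoxicity was tracked as dead-cell DNA fluorescence in HepG2 cells treated with test compounds at 37 C; each time-point value comes from one kinetic series spanning 0, 8, 16, 24, 32 and 40 h.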

[13] = qHTS RealTime-Glo MT Cell Viability Assay in HepG2 cells - 32 hour (AID 1224877); also: nearly all actives have a fitted effect of over 55% in size; also: potency is read from the fitted curve at half-maximal effect
In short: as §1

[14] = A CellTox Green Cytotoxicity Assay to monitor cytotoxicity in HepG2 cells - 24 hour (AID 1224878); also: nearly all actives have a fitted effect of over 45% in size; also: potency is read from the fitted curve at half-maximal effect
In short: as §5

[15] = A CellTox Green Cytotoxicity Assay to monitor cytotoxicity in HepG2 cells - 40 hour (AID 1224879); also: nearly all actives have a fitted effect of over 40% in size; also: potency is read from the fitted curve at half-maximal effect
In short: as §5

[16] = qHTS RealTime-Glo MT Cell Viability Assay in HEK293 cells - 0 hour (AID 1224880)
In short: (§6)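 Kinetic, non-lysing viability readout. Seed HEK293 (600/well) with reagent, incubate 5 h at 37 C/5% CO2, pin 23 nL compound in DMSO, incubate at 37 C, read luminescence at 0, 8, 16, 24, 32, 40 h.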

[17] = qHTS assay to identify small molecule antagonists of the estrogen related receptor (ERR) signaling pathway from Tox21 library (AID 1224848); also: nearly all actives have a fitted effect of over 50% in size
In short: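 First, 2,000 ERR cells per well were plated and held 6 h at 37 C/5% CO2. Next, compounds in DMSO were pinned in and left 18 h at 37 C. Finally, ONE-Glo was added and luminescence read after 30 min at room temperature.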

[18] = qHTS assay to identify small molecule agonists of the estrogen related receptor (ERR) signaling pathway from Tox21 library (AID 1224849; calls by dose curve; also: nearly all actives have a fitted effect of over 15% in size); settings: ERR reporter cell line, ONE-Glo luciferase, 18 h
In short: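 Luciferase activity in ERR pathway reporter cells served as the agonist readout; exposure lasted 18 h at 37 C, with ONE-Glo detection after 30 min at room temperature.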

[19] = A CellTox Green Cytotoxicity Assay to monitor cytotoxicity in HEK293 cells - 0 hour (AID 1224869); also: nearly all actives have a fitted effect of over 50% in size
In short: as §4

[20] = qHTS RealTime-Glo MT Cell Viability Assay in HEK293 cells - 40 hour (AID 1224874); settings: RealTime-Glo luminescence; max response: stronger effect = lower value; also: nearly all actives have a fitted effect of over 50% in size; also: potency is read from the fitted curve at half-maximal effect
In short: as §6
% is scaled to controls: 0 for no effect and ±100 for the full control effect.

O=C(O)c1ccccc1
inactive: Potency [1] | Potency [2] | outcome [3] | Potency [4] | Potency [5] | Potency [6] | Potency [7] | Potency [8] | Potency [9] | Potency [10] | Potency [11] | Potency [12] | Potency [13] | Potency [14] | Potency [15] | Potency [16]

CCCCNC(=O)NS(=O)(=O)c1ccc(C)cc1
inactive: Potency [1] | Potency [2] | Potency [4] | Potency [17] | activity change, positive = activation ([18]; at 42.5 µM (top of the series)) 4.14% | activity change, positive = activation ([18]; at 92.4 µM (top of the series)) -14.4% and 0.897% | Potency [5] | Potency [6] | Potency [19] | Potency [7] | Potency [8] | Potency [9] | Potency [10] | max response [20] -2.16% and 5.08% and 4.55% | Potency [11] | Potency [12] | Potency [13] | Potency [14] | Potency [15]

CNNCc1ccc(C(=O)NC(C)C)cc1
active: Potency [15] 24.5 µM and 15.5 µM and 23.9 µM
inactive: Potency [1] | Potency [2] | outcome [3] | Potency [4] | Potency [5] | Potency [6] | Potency [7] | Potency [8] | Potency [9] | Potency [10] | max response [20] 2.93% and 2.31% and 7.98% | Potency [11] | Potency [12] | Potency [13] | Potency [14]

CCCCCCCCCCCC[N+](C)(C)Cc1ccccc1
inactive: Potency [2] | Potency [19]
active: Potency [1] 53.9 µM | Potency [4] 98.8 µM and 110 µM and 49.2 µM | Potency [5] 12.1 µM and 21.2 µM and 8.49 µM | Potency [6] 3.4 µM and 2.99 µM and 2.13 µM | Potency [7] 8.54 µM and 16.8 µM and 6.74 µM | Potency [8] 42.8 µM and 47.4 µM and 23.9 µM | Potency [9] 24.1 µM and 23.8 µM and 8.49 µM | Potency [10] 48 µM and 53.2 µM and 26.8 µM | Potency [20] 1.91 µM and 2.12 µM and 1.9 µM | Potency [11] 42.8 µM and 47.4 µM and 23.9 µM | Potency [12] 21.5 µM and 26.7 µM and 19 µM | Potency [13] 9.58 µM and 18.9 µM and 6.74 µM | Potency [14] 19.1 µM and 23.8 µM and 10.7 µM | Potency [15] 13.5 µM and 18.9 µM and 8.49 µM

Cc1cc(C)nc(NS(=O)(=O)c2ccc(N)cc2)n1
inactive: Potency [1] | Potency [2] | outcome [3] | Potency [4] | Potency [5] | Potency [6] | Potency [7] | Potency [8] | Potency [9] | Potency [10] | max response [20] -37.4% and -3.88% and 7.67% | Potency [11] | Potency [12] | Potency [13] | Potency [14] | Potency [15]

CCCCOC(=O)c1ccc(O)cc1
24.8 µM (active) and inactive: Potency [9]
49.6 µM (active) and inactive: Potency [8]
active: Potency [6] 24.8 µM | Potency [20] 24.8 µM and 21.9 µM
inactive: Potency [1] | Potency [2] | Potency [4] | Potency [5] | Potency [19] | Potency [7] | Potency [10] | Potency [11] | Potency [12] | Potency [13] | Potency [14] | Potency [15] | Potency [16]
